Source: the supplement of paper PMC9694430

System: T1, LOC_OS04G38480-cb003
T1 sequence (whole entry): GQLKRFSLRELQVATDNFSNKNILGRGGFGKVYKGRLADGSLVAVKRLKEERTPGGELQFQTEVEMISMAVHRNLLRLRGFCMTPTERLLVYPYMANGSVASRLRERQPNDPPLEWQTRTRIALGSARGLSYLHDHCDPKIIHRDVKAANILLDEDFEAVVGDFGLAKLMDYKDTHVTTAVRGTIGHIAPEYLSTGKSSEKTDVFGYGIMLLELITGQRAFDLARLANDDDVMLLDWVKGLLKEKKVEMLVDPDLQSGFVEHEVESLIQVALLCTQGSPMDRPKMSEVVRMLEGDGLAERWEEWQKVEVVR
Assay: thermal shift delta Tm vs DMSO control; higher = stronger stabilization (binding)
Conditions: 12.5 µM; protein concentration 2 µM
How it was run: (§1)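 Purified, E. coli-expressed rice kinase domain constructs were tested by differential scanning fluorimetry in 96-well plates: 19.5 μl of 2 μM kinase in 100 mM potassium phosphate pH 7.5, 150 mM NaCl, 10% glycerol, 5 × SYPRO Orange, plus compound in DMSO. Fluorescence was read from 25°C to 95°C at 0.05°C/s. Melting temperatures came from Boltzmann fits, and the shift is the triplicate mean relative to protein with DMSO alone.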

| Structure (SMILES) | thermal shift delta Tm [°C] |
| --- | --- |
| OCCn1cc(-c2cnc3nnn(Cc4ccc5ncccc5c4)c3n2)cn1 | -0.51 |
| O=C1NC(=O)C(c2cnc3ccccn23)=C1c1cn2c3c(cc(F)cc13)CN(C(=O)N1CCCCC1)CC2 | 1.47 |
| C=CC(=O)N1CCC[C@@H](n2nc(-c3ccc(Oc4ccccc4)cc3)c3c(N)ncnc32)C1 | 1.2 |
| CC(C)(O)CNc1ncc(-c2ccnc(Nc3ccnc(Cl)c3)n2)c(CC2CC2)n1 | 1.45 |
| COc1ccc(S(=O)(=O)N(C(C)=O)c2ccccc2/C=C/c2cc[n+]([O-])cc2)cc1 | 0.55 |

System: T2, LOC_OS04G41100-cb001
T2 sequence (whole entry): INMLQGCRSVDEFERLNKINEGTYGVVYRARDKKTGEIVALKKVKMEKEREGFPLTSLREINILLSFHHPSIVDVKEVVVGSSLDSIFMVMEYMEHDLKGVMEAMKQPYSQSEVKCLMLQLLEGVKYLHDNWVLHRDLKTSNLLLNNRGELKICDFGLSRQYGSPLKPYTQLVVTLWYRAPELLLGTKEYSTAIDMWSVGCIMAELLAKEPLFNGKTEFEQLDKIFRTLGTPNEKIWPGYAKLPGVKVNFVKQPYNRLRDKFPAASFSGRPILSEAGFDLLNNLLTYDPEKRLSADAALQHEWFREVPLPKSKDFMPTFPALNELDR
Assay: as above
Conditions: 12.5 µM; protein concentration 2 µM
How it was run: as §1

| Structure (SMILES) | thermal shift delta Tm [°C] |
| --- | --- |
| COc1cc(OC)cc(-c2cc3cnc(N)nc3nc2NC(=O)NC(C)(C)C)c1 | 0.39 |
| COc1cc2nccc(Oc3ccc(NC(=O)C4(C(=O)Nc5ccc(F)cc5)CC4)cc3)c2cc1OC [Cabozantinib malate (XL184)] | 0.69 |
| COc1ncc(-c2ccc3nccc(-c4ccnnc4)c3c2)cc1NS(=O)(=O)c1ccc(F)cc1F | 0.74 |
| Cc1cc(C(C)Nc2ccccc2)c2nc(N3CCOCC3)cc(=O)n2c1 (centres undefined) | 0.33 |
| FC(F)(F)c1ccc(CNc2ccc(Cc3c[nH]c4ncc(Cl)cc34)cn2)cn1 [Pexidartinib (PLX3397)] | 0.51 |
| NC(=O)c1ccc(N(C(N)=O)c2c(F)cccc2F)nc1-c1ccc(F)cc1F | 0.38 |
| NCC(=O)Nc1ccc(-n2nc(C(F)(F)F)cc2-c2ccc3c(ccc4ccccc43)c2)cc1 | 0.65 |
| CCn1c(-c2nonc2N)nc2c(C#CC(C)(C)O)ncc(OC[C@H]3CCCNC3)c21 | 1.1 |
| Nc1cccc(S(=O)(=O)N2CCCN(S(=O)(=O)c3ccc4c(c3)OCCO4)CC2)c1 | 0.33 |
| C[C@@H]1COC(Nc2ccc3ncnc(Nc4ccc(OCc5nccs5)c(Cl)c4)c3c2)=N1 [Varlitinib] | 0.59 |
| Cc1cc2c(F)c(Oc3ncnn4cc(OC[C@@H](C)OC(=O)[C@H](C)N)c(C)c34)ccc2[nH]1 | 0.68 |
| CNC(=O)c1ccc(-c2cnc3ncc(Cc4ccc5ncccc5c4)n3n2)cc1F | 0.27 |
| CN(C)C/C=C/C(=O)Nc1cc2c(Nc3ccc(F)c(Cl)c3)ncnc2cc1O[C@H]1CCOC1 [Afatinib (BIBW2992)] | 0.51 |
| O=c1cc(N2CCOCC2)oc2c(-c3ccc4c(c3)OCCO4)csc12 | 0.17 |
| C=CC(=O)Nc1cc(Nc2nccc(-c3c[nH]c4ccccc34)n2)c(OC)cc1N(C)CCN(C)C | 0.37 |
| Nc1nccc(Oc2ccc3c(C(=O)Nc4cccc(C(F)(F)F)c4)cccc3c2)n1 | 0.51 |
| CC(C)(C)c1nc(-c2ccc(NC(=O)Nc3cccc(C(F)(F)F)c3)c3ccccc23)c2c(N)nccn12 [kira6] | -0.01 |
| COc1ccc(-c2cc3c(C)nc(N)nc3n([C@H]3CC[C@H](OCCO)CC3)c2=O)cn1 | 0.32 |
| O=C(O)c1cc(O)c2c(c1)[C@@H]([C@H]1c3cc(C(=O)O)cc(O)c3C(=O)c3c(O[C@@H]4O[C@H](CO)[C@@H](O)[C@H](O)[C@H]4O)cccc31)c1cccc(O[C@@H]3O[C@H](CO)[C@@H](O)[C@H](O)[C@H]3O)c1C2=O [Sennoside B] | 0.24 |
| NC(=O)c1cnc2[nH]ccc2c1N[C@@H]1[C@@H]2CC3C[C@H]1C[C@@](O)(C3)C2 | 1.15 |
| C=CC(=O)Nc1cccc(Nc2nc(Nc3ccc(OCCOC)cc3)ncc2F)c1 | 1 |
| CCS(=O)(=O)Nc1ccc2c(c1)/C(=C(/Nc1ccc(CN3CCCCC3)cc1)c1ccccc1)C(=O)N2 [Hesperadin] | 0.76 |
| COc1cc2c(cc1OC)[C@@H]1C(=O)c3ccc4c(c3O[C@@H]1CO2)C=CC(C)(C)O4 [Deguelin] | 0.34 |
| Cc1cc(Nc2cc(N3CCN(C)CC3)nc(/C=C/c3ccccc3)n2)n[nH]1 [ENMD-2076 L-(+)-Tartaric acid] | 1.89 |
| Cc1ccc(NC(=O)c2ccc(CN3CCN(C)CC3)cc2)cc1Nc1nc(-c2cccnc2)cs1 [Masitinib (AB1010)] | 0.53 |
| C=CC(=O)N1CC[C@@H](Oc2nc(Nc3ccc(N4CCC(N5CCN(C)CC5)CC4)cc3)c(C(N)=O)nc2CC)C1 [Naquotinib(ASP8273)] | 0.5 |
| N#CC(=C(/N)Sc1ccccc1N)/C(C#N)=C(\N)Sc1ccccc1N | 0.28 |
| COc1cc2/c(=N/c3ccc(Br)cc3F)nc[nH]c2cc1OCC1CCN(C)CC1 [Vandetanib (ZD6474)] | 0.73 |
| O=C(Nc1cccc(C(F)(F)F)c1)c1cccc2cc(Oc3cc(CO)ncn3)ccc12 | 0.37 |
